# The whole screen tested about 69,000 compounds, of which about 1,000 (1.4%) showed an effect of 50% or more. The full list was thinned out, with strong results kept by preference.
# Tested on: Leishmania donovani
# Assay: Leishmania intramacrophage assay
# Type: functional, organism-based
# Set-up: scale not given: in the data most compounds retested in dose-response had high values
structure (smiles),measurement,setting,value
CCc1nc(C2CCCN2CCC(=O)N2CCc3ccccc32)no1 (stereo not given),Percent Effect,30 µM,-5.363%
Cc1cc(C(=O)Nc2nnn[nH]2)ccc1I,Percent Effect,"30.3 µM, […]",2.496%
O=C(O)C(F)(F)F.O=C(O)C(F)(F)F.O=C(O)C(F)(F)F.c1cncc(COCc2cncc3c2CCN(Cc2ccoc2)C3)c1,Percent Effect,"30.3 µM, […]",3.293%
Cc1nc(N2CCCC2)nc2c1CCN(C(=O)N1CCCC1)CC2,Percent Effect,"30.3 µM, […]",-2.559%
Cc1cc(C(=O)N2CCc3nc(N4CCCC4)nc(C)c3CC2)c(C)o1,Percent Effect,"30.3 µM, […]",44.41%
Cc1nc(N2CCCC2)nc2c1CCN(C(=O)c1ccoc1C)CC2,Percent Effect,"30.3 µM, […]",54.38%
CCn1ccc(C(=O)N2CCCC2(C)c2nc(C)cc(N(C)C)n2)n1 (stereo not given),Percent Effect,"30.3 µM, […]",26.06%
CC(C)CNC(=O)C(C)N1CCN(C2CCN(C(C)C)CC2)CC1 (stereo not given),Percent Effect,"30.3 µM, […]",19.26%
CCN(CC)C(=O)CN1CCC(c2nc(C)c3c(n2)N(C)CCC3)CC1,Percent Effect,"30.3 µM, […]",-13.08%
CCC(=O)N1CCC(c2nc(C)c3c(n2)N(C)CCC3)CC1,Percent Effect,"30.3 µM, […]",31.8%
CCN(CC)C(=O)CN1CCCC(c2nc(C)c3c(n2)N(C)CCC3)C1 (stereo not given),Percent Effect,"30.3 µM, […]",94.66%
CS(=O)(=O)NCC1CCCN(C(=O)Nc2cccnc2N2CCCC2)C1 (stereo not given),Percent Effect,"30 µM, 30.03 µM",4.026%
CS(=O)(=O)NC1CCCN(C(=O)Nc2cccnc2N2CCCC2)C1 (stereo not given),Percent Effect,"30.3 µM, […]",64.13%
CS(=O)(=O)NC1CCCN(C(=O)Nc2cccnc2)C1 (stereo not given),Percent Effect,30 µM,-4.572%
CCOCc1cncc2c1CCN(C(=O)c1cscn1)C2.O=C(O)C(F)(F)F,Percent Effect,"30.3 µM, […]",5.62%
Cc1ccc(C(=O)NC2CCCN(S(C)(=O)=O)C2)c(=O)[nH]1 (stereo not given),Percent Effect,"30.3 µM, […]",4.219%
Cc1ccc(C(=O)NC2CCN(C(C)C)C2)c(=O)[nH]1 (stereo not given),Percent Effect,"30.3 µM, […]",39.11%
Cc1ccc(C(=O)NC2CCN(S(C)(=O)=O)CC2)c(=O)[nH]1,Percent Effect,"30.3 µM, […]",59.71%
CNC(=O)C1CN(c2cc(C)ncn2)CCN1Cc1ccccc1 (stereo not given),Percent Effect,"30.3 µM, […]",-5.457%
CCOC(=O)N1CCN(C(=O)c2cc(-c3ccccc3F)on2)CC1,Percent Effect,"30.3 µM, […]",-28.98%
CCOC(=O)N1CCN(C(=O)c2cc(-c3ccc(C)cc3)on2)CC1,Percent Effect,"30.3 µM, […]",67.95%
CCOC(=O)N1CCN(C(=O)c2cc(-c3ccc(Cl)cc3Cl)on2)CC1,Percent Effect,"30.3 µM, […]",18.25%
Cn1cc(C(=O)N2CC[C@@H]3[C@@H]2CCN3c2ncc(F)cn2)cn1.O=C(O)C(F)(F)F,Percent Effect,"30.3 µM, […]",4.387%
Cc1ccsc1CNC(=O)c1ccc(N2CCOC2=O)cc1,Percent Effect,"30.3 µM, […]",-0.1452%
COc1cccc(COC(C)C(=O)N(C)Cc2nnc3n2CCC3)c1 (stereo not given),Percent Effect,"30.3 µM, […]",-15.17%
Cc1cc(C(=O)NC(COCC(C)C)c2ccco2)no1 (stereo not given),Percent Effect,"30.3 µM, […]",10.39%
COc1ncc(CN(CCN(C)C)Cc2ccc(C)s2)cn1,Percent Effect,"30.3 µM, […]",1.942%
CCNc1ncc(CN(CCN(C)C)Cc2ccc(C)s2)cn1,Percent Effect,"30.3 µM, […]",7.089%
CCc1ccc(CN(CCN(C)C)Cc2ccc(C)s2)nc1,Percent Effect,"30.3 µM, […]",60.62%
CN(C)C(=O)COCC1CN(Cc2ccoc2)Cc2ncn(C)c21.O=C(O)C(F)(F)F.O=C(O)C(F)(F)F (stereo not given),Percent Effect,"30.3 µM, […]",13.81%
O=C(NCC(F)(F)C(F)F)c1ccncc1,Percent Effect,"30.3 µM, […]",-13.6%
O=C(NCC(F)(F)F)c1ccncc1,Percent Effect,"30.3 µM, […]",80.67%
O=C(NCC(F)(F)C(F)F)c1cccnc1,Percent Effect,"30.3 µM, […]",3.821%
CCC(C)N(Cc1cccnc1)Cc1cc2c(cc1OC)OCO2 (stereo not given),Percent Effect,"30.3 µM, […]",16.2%
CCC(C)N(Cc1cccnc1)Cc1cc2c(cc1Cl)OCO2 (stereo not given),Percent Effect,"30.3 µM, […]",69.06%
CCC(C)N(Cc1cccnc1)Cc1ccc2c(c1)OCCO2 (stereo not given),Percent Effect,"30.3 µM, […]",27.15%
CC(C)CN1C(=O)CC(N2CCN(c3ccc(F)cc3)CC2)C1=O (stereo not given),Percent Effect,"30.3 µM, […]",-25.93%
O=C(NC1CC1)c1nc(Cn2c(C(F)F)nc3ccccc32)no1,Percent Effect,"30.3 µM, […]",-15.36%
CC(C)NC(=O)c1nc(Cn2c(C(F)(F)F)nc3ccccc32)no1,Percent Effect,"30.3 µM, […]",55.95%
CC(C)NC(=O)c1nc(Cn2c(C(F)F)nc3ccccc32)no1,Percent Effect,"30.3 µM, […]",-22.55%
CCc1nnc2n1CCN(CC(O)c1ccc3c(c1)OCCO3)C2 (stereo not given),Percent Effect,30 µM,-7.197%
CN(C)S(=O)(=O)N1CCN(C(=O)OC(C)(C)C)CC12CCCCC2,Percent Effect,"30.3 µM, […]",5.768%
CC(C)(C)OC(=O)N1CCN(S(=O)(=O)CCCC#N)C2(CCCCC2)C1,Percent Effect,"30.3 µM, […]",52.1%
CC(C)(C)OC(=O)N1CCN(S(C)(=O)=O)C2(CCCCC2)C1,Percent Effect,"30.3 µM, […]",27.8%
CN1CCN(CC2(O)CCCN(S(=O)(=O)c3cn[nH]c3)CC2)CC1 (stereo not given),Percent Effect,"30.3 µM, […]",4.995%
Cc1ccc(CN2CCN(Cc3nccn3C)[C@H]3CS(=O)(=O)C[C@H]32)o1,Percent Effect,"30.3 µM, […]",16.96%
CC(C)n1cc(N2Cc3nc(N4CCOCC4)ncc3C2=O)cn1,Percent Effect,"30.3 µM, […]",32.93%
Cn1cc(N2Cc3nc(N4CCOCC4)ncc3C2=O)cn1,Percent Effect,"30.3 µM, […]",59.37%
CCn1cc(N2Cc3nc(N4CCOCC4)ncc3C2=O)cn1,Percent Effect,"30 µM, 30.03 µM",-6.754%
CN(C)Cc1ccc(C(N)=O)cc1NC(=O)c1cccc(C#N)c1,Percent Effect,"30.3 µM, […]",0.5381%
CC(=O)N1CCC(Cc2cccc(-c3ccnn3C)n2)CC1,Percent Effect,"30.3 µM, […]",7.143%
CN(CCNC(=O)Nc1cnn(C)c1)Cc1ccc(F)cc1,Percent Effect,"30.3 µM, […]",-44.73%
CN(CCNC(=O)Nc1ccn(C)n1)Cc1ccc(F)cc1,Percent Effect,"30.3 µM, […]",-20.54%
CN(CCNC(=O)Nc1nccs1)Cc1ccc(F)cc1,Percent Effect,"30.3 µM, […]",53.32%
CCSCc1cccc(NC2CCN(C)C2=O)c1 (stereo not given),Percent Effect,"30.3 µM, […]",-1.156%
COCCCN(C)c1cc(C(F)(F)F)nc(-c2cccnc2)n1,Percent Effect,"30.3 µM, […]",1.301%
Cl.c1ccc(-c2ccc(C3CNCCO3)nc2)cc1 (stereo not given),Percent Effect,"30 µM, 30.03 µM",21.61%
CCNC(=O)N(Cc1ccoc1)C1CCCCC1,Percent Effect,"30.3 µM, […]",-8.85%
COc1cc(CSc2nnc(N)n2C2CC2)ccc1SC,Percent Effect,"30.3 µM, […]",3.668%
CC(C)(C)c1ncc(C(=O)N2CCC(N3CCSCC3)CC2)c(O)n1,Percent Effect,"30.3 µM, […]",-1.593%
Cc1ccc(CC(=O)NCC(Cc2ccc(F)cc2)C(N)=O)cn1 (stereo not given),Percent Effect,"30.3 µM, […]",53.64%
NC(=O)C(CNC(=O)Cc1ccsc1)Cc1ccc(F)cc1 (stereo not given),Percent Effect,"30.3 µM, […]",32.76%
NC(=O)C(CNC(=O)Cc1ccc(F)cc1)Cc1ccc(F)cc1 (stereo not given),Percent Effect,"30 µM, 30.03 µM",16.98%
CSc1ncnc(NCc2cccs2)c1C#N,Percent Effect,"30.3 µM, […]",10.2%
COCCCN1Cc2cccc(NC(=O)c3ccccc3C)c2C1,Percent Effect,"30.3 µM, […]",-0.887%

# Source: ChEMBL document CHEMBL3988442, “University of Dundee, Small-Polar-MMV Screening Library” (2021)
